Compounds without any hit were thinned out: in the full panel of roughly 83,000, 20% have a hit.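 Assay: single dose, 48 h. Readout: percent growth (0 = no net growth; negative = cell death). Active: <10.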 The source made the active and inactive calls.
What was measured:
Test in all cases: NCI-60 one-dose screen, 48 h (100 = growth as untreated, 0 = no growth, -100 = all killed)
Settings in all cases: 10 µM unless noted
[1] = tested on: NCI-H23 lung
[2] = tested on: NCI-H226 lung
[3] = tested on: NCI-H322M lung
[4] = tested on: HOP-62 NSCLC
[5] = tested on: HOP-92 NSCLC
[6] = tested on: NCI-H522 lung
[7] = tested on: A549/ATCC NSCLC
[8] = tested on: 786-0 renal
[9] = tested on: COLO 205 colon
[10] = tested on: NCI-H460 lung

Measured: growth

Cc1nn(-c2ccccc2)c(Cl)c1/C=C(/NC(=O)c1ccccc1)c1nc2ccccc2[nH]1
inactive: [1] 106% | [2] 108% | [3] 90.3% | [4] 99% | [5] 82.6% | [6] 86.6% | [7] 90% | [8] 90.2% | [9] 83.6%

O=C(COc1ccc(/C=C2\Oc3ccccc3C2=O)cc1)Nc1nc2c(s1)CCCC2
active: [5] -90.1% | [6] -74.9%
inactive: [1] 45.1% | [2] 84.3% | [3] 115% | [4] 44.2% | [7] 73.2% | [8] 20% | [9] 102%

COc1cccc(C(=O)NCCCNc2cc(-c3cn(-c4ccccc4)nc3-c3cccc(OC)c3)ccn2)c1
inactive: [1] 45.4% | [2] 54.6% | [3] 99.6% | [4] 66% | [5] 45.3% | [6] 46.1% | [7] 29.9% | [8] 36.6% | [9] 40%

O=C(c1ccccc1)N1N=C(c2ccccc2)CC1c1nnc2n(Cc3ccccc3)c(=O)c3c4c(sc3n12)CCCC4 (centres undefined)
inactive: [1] 116% | [2] 110% | [3] 89.4% | [4] 98% | [5] 95.3% | [6] 91.6% | [7] 89.3% | [8] 101% | [9] 117%

CCN(CC)CCN1CC(O)=C(c2nc(-c3ccc(Cl)cc3)cs2)C1=N
inactive: [1] 65.2% | [2] 99.2% | [3] 15.6% | [6] 49.8% | [7] 46.8%
active: [4] -53.3% | [5] -44.3% | [8] -68.5% | [9] -58.3%

CC(C)(C)c1ccc(/C=C/C(=O)Nc2ccc(O)cc2)cc1
inactive: [1] 80.9% | [2] 65% | [3] 78% | [4] 52.2% | [5] 106% | [6] 26.4% | [7] 64.6% | [8] 69.1% | [9] 73.6%

COc1ccc(CN2C(=O)C(Cl)=C(Nc3cccc(C(F)(F)F)c3)C2=O)cc1
active: [5] -17.2%
inactive: [1] 36.8% | [2] 49.5% | [3] 84.3% | [4] 28.3% | [6] 40.6% | [8] 37.8% | [9] 36.5%

CCCCCCCOc1c(OC)cc(C2CC(=O)Nc3c2c(C)nn3-c2nc3ccccc3[nH]2)cc1OC (centres undefined)
active: [1] -2.79% | [2] -38.7% | [3] 2.06% | [4] -22.6% | [5] -8.34% | [6] -40.7% | [7] 1.6% | [8] 4.68%

O=C(/C=C/c1c(Cl)nc2sccn12)c1ccc(F)c(F)c1
inactive: [1] 67% | [2] 73.2% | [3] 93.1% | [4] 79.8% | [5] 50.6% | [6] 66.5% | [7] 80.3% | [8] 84.7% | [9] 93%

COc1c(CCC[P+](c2ccccc2)(c2ccccc2)c2ccccc2)cc2c(c1OC)OCO2
active: [1] 2.87% | [5] -4.16% | [6] -11.8% | [9] -55.6%
inactive: [2] 27% | [3] 45.4% | [4] 15.1% | [7] 40% | [8] 21.8%

COc1cc2c(cc1-c1c(C)noc1C)ncc1nc(C3CCCCC3)n(C3CCC(OC(F)F)CC3)c12 (centres undefined)
inactive: [1] 40.8% | [2] 62.2% | [3] 54.7% | [4] 38.3% | [7] 25.3% | [8] 41.4%
active: [5] 1.82% | [6] -12.2% | [9] 1.16%

N#C/C(=C\c1ccc(Br)cc1)n1nnc2cc(F)c(F)cc21
inactive: [1] 28.5% | [2] 37.3% | [3] 58.6% | [4] 25.9% | [6] 19.9% | [7] 41.5% | [8] 23.2% | [9] 25.7%
active: [5] -9.69%

COc1cccc(-c2nc3sccn3c2-c2ccnc(NCCNS(=O)(=O)c3cccc(Cl)c3)c2)c1
inactive: [1] 53.5% | [2] 40.7% | [3] 80.8% | [4] 70.9% | [5] 37.2% | [6] 56.7% | [7] 45.4% | [8] 63.6% | [9] 34.8%

S=C(Cc1ccc2c(c1)CCCC2)N1CCOCC1
inactive: [1] 98.4% | [2] 110% | [3] 94.8% | [4] 89.8% | [5] 121% | [6] 81.3% | [7] 93.2% | [8] 101% | [9] 106%

CC(C)C(=O)Nc1n[nH]c2cc(-c3cccc(NS(=O)(=O)C4CC4)c3)ccc12
inactive: [1] 53.6% | [2] 60% | [3] 96.2% | [4] 66.5% | [5] 72.7% | [6] 40.8% | [7] 80.3% | [8] 89.2% | [9] 84.7%

CC/C=C/C/C=C/C/C=C/C/C=C/C/C=C/C/C=C/CCC(=O)Nc1ccn([C@@H]2O[C@H](CO)[C@@H](O)C2(F)F)c(=O)n1
active: [1] 1.56% | [2] 8.09% | [4] 8.82% | [8] 0.0768%
inactive: [3] 51.9% | [5] 32.1% | [6] 39.8% | [7] 17.6% | [9] 11.8%

CC1CC2Oc3ccc(Cl)cc3C(=O)N2O1 (centres undefined)
inactive: [1] 99.5% | [2] 99.3% | [3] 126% | [4] 101% | [5] 86.4% | [6] 108% | [7] 98% | [8] 104%

CC(CCc1ccc(Cl)c(Cl)c1)NCc1ccc(C(C)(C)C)cc1 (centres undefined)
inactive: [1] 91.9% | [2] 83.9% | [3] 97.8% | [4] 85.9% | [5] 59.5% | [6] 82.7% | [7] 60.8% | [8] 70.8%
active: [9] -38.2%

Cc1c(C(=O)N[C@@H](Cc2ccccc2)C(=O)C(=O)NCCc2ccccc2)[nH]c2ccccc2c1=O
inactive: [1] 93.5% | [2] 101% | [3] 96.2% | [4] 111% | [5] 116% | [6] 97.6% | [7] 98.8% | [8] 107%

Cc1ccc(N(C(=O)CCc2c[nH]c3ccccc23)[C@H](C(=O)Nc2ccc(Cl)cc2)c2cccc([N+](=O)[O-])c2)cc1
inactive: [2] 74.9% | [3] 79.1% | [4] 68% | [10] 98.2% | [5] 75.9% | [6] 64.2% | [7] 73.8% | [8] 90.5%

Cc1cc[c-]cc1.Fc1c[c-]c(-c2ccccn2)c(F)c1.[Pt+2].c1ccc(P(C[PH+](c2ccccc2)c2ccccc2)c2ccccc2)cc1
active: [1] 7.43% | [2] -2.11% | [10] 3.67% | [5] -16.3% | [6] 8.51% | [7] 8.52% | [9] -41.2%
inactive: [3] 19.2% | [8] 23.1%

CCOC(=O)/C=C/c1cc2cc(-c3csc4ccccc34)ccc2[nH]1
inactive: [1] 60.6% | [2] 103% | [3] 115% | [10] 83.8% | [5] 99.7% | [6] 40% | [7] 55.5% | [8] 82.4% | [9] 93.4%

CCCc1cc2c(=O)c(C(=O)OC)c[nH]c2cc1N(CC)CC
active: [7] -20%
inactive: [1] 102% | [2] 81.7% | [3] 84.2% | [10] 102% | [5] 111% | [6] 73.7% | [8] 101% | [9] 119%

Cc1ccc(Nc2ccc(Nc3ccc(C)cc3)c3c2C(=O)c2cccc(O)c2C3=O)cc1
inactive: [1] 84.5% | [2] 73.1% | [3] 108% | [10] 88.3% | [5] 70.4% | [6] 90.6% | [7] 103% | [8] 111% | [9] 102%

O=C(NCCCNc1cc(-c2cn(-c3ccccc3)nc2-c2cccc(O)c2)ccn1)c1cccc(O)c1
inactive: [1] 67.3% | [2] 86.6% | [3] 111% | [10] 69.6% | [5] 57.2% | [6] 53% | [8] 63.8% | [9] 80.2%

COc1ccc(/C=c2\nc3n(-c4ccccc4)c4nc5c6c(sc5c(=N)n4n-3c2=O)CCCC6)cc1
inactive: [1] 80.8% | [2] 69.2% | [3] 94.6% | [10] 98.1% | [5] 63.4% | [6] 83.4% | [7] 97.4% | [8] 99.5% | [9] 111%

COc1ccc(C(=O)COc2ccc(/C=C3\Oc4ccccc4C3=O)cc2)cc1
inactive: [1] 92.9% | [2] 88% | [3] 108% | [10] 102% | [5] 75.8% | [6] 63% | [7] 99% | [8] 98.1% | [9] 99.2%

CCN1C(=O)N(CC)C2Nn3c(s/c(=C\c4cccc([N+](=O)[O-])c4)c3=O)=NC21 (centres undefined)
inactive: [1] 57.7% | [2] 88% | [3] 64.3% | [10] 23.8% | [5] 75.8% | [7] 45.1% | [8] 36%
active: [9] 6.72%

COc1cc(C(=O)/C=C/c2c(-c3ccc(F)cc3)nc3sc(C)cn23)cc(OC)c1OC
inactive: [1] 28.9% | [2] 58.5% | [3] 52% | [10] 28.7% | [5] 23.4% | [6] 93.4% | [7] 45.4% | [8] 40.8% | [9] 52%

From PubChem BioAssay (NCI)
